The values below come from PubChem BioAssay (Tox21).

Records with an inconclusive call do not appear. Activity calls are given as the source filed them. Calls follow the shape of the full dose curve.
% is scaled to controls: 0 for no effect and ±100 for the full control effect.

This assay in a line: p53 small molecule agonists, cell-based qHTS assay with rat liver microsomes (AID 1963578). To be noted: HCT-116 p53RE-bla, beta-lactamase ratio, 16 h; series mostly up to 66 µM; activation: at the top concentration. From the text:
U.S. Tox21 Program National Center for Advancing Translational Sciences [NCATS] Division of Preclinical Innovation [DPI] U.S. Environmental Protection Agency [EPA] National Institutes of Environmental Health Sciences [NIEHS] National Toxicology Program [NTP] U.S. Food and Drug Administration [FDA] Tox21 Assay Overview: p53, a tumor suppressor protein, is activated following cellular insult, including DNA damage and other cellular stresses. The activation of p53 regulates cell fate by inducing DNA repair, cell cycle arrest, apoptosis, or cellular senescence. The activation of p53, therefore, is a good indicator of DNA damage and other cellular stresses. […] The activation of the reporter gene under culture conditions can be detected by fluorescence intensity. This cell line was used to screen the Tox21 10K compound library in the condition of presence of rat liver microsomes and to identify agonists that activate the p53 signaling pathway after in vitro metabolic activation (Ooka et al., Archive of Toxicology 96:1975-1987, 2022).
Tox21 Assay Protocol Summary: The p53RE-bla cells were dispensed at 4,000cells/3ul/well in 1536-well black-clear bottom plates. After the assay plates were incubated at 37 C, 5% CO2 incubator for 5 hours, 23 nL of compounds dissolved in DMSO, positive controls or DMSO only was transferred to the assay plate. Following compound addition, 3 uL of rat liver microsomes (Molecular Toxicology, Boone, NC) at final concentration of 0.5 mg/mL and 1uL of Beta-Nicotinamide adenine dinucleotide 2-phosphate (NADPH) at final concentration of 0.5 mg/mL were transferred to the assay plate. The plates were incubated at 37 C for 16 hours. 1 uL of LiveBLAzer detection mixture was added to each well and the plates were incubated at room temperature in the dark for 2 h.
With `COC(CC(C)CCCC(C)(C)O)OC` (stereo not given), the “activation” value was -0.0785% (inactive).

Consider `CCOCCOCCOCCO`, for which the “activation” value is 0.0652% (inactive). Consider `CC(CO)c1ccccc1` (stereo not given), for which the “activation” value was 0.186% (inactive). On to `NNS(=O)(=O)c1ccc(Oc2ccc(S(=O)(=O)NN)cc2)cc1`, for which the “activation” value is 0.703% (inactive). On the same count and under the same terms, next, `C=CCCCCCCCCCCCCCCCC`: -2.36% [at 5.99 µM] (inactive); `CO[C@@]1(NC(=O)CSC[C@@H](N)C(=O)O)C(=O)N2C(C(=O)O)=C(CSc3nnnn3C)CS[C@@H]21`: 0.0176% [at 30.3 µM] (inactive); `C=C(C)[C@@H]1CCC2=CCC[C@@H](C)[C@]2(C)C1`: 1.17% (inactive). Still for that read-out and setting: in the case of `O=c1[nH]c(=O)c2cn[nH]c2[nH]1` it was 0.0499% (inactive); in that of `CN(C)c1cc(NC(=O)CNC(C)(C)C)c(O)c2c1C[C@H]1C[C@H]3[C@H](N(C)C)C(=O)C(C(N)=O)=C(O)[C@@]3(O)C(=O)C1=C2O`, 0.917% [at 30.3 µM] (inactive). As to `CN1CCCC1=O`, the Potency result was “inactive”. With `CCCCCCS`, the “activation” value was -0.789% (inactive). On the same count and under the same terms, next, `C1CCC(SSC2CCCCC2)CC1`: 5.32% (inactive); `Cc1ccc(-c2ccccc2)cc1`: 0.147% (inactive). The same measure, in the same setting: next, `C=CC(=O)OCCCCCCCC`: 1.3% (inactive); `CC1COc2ccccc2N1` (stereo not given): 1.57% (inactive). On to `Cn1c(=O)c2c(ncn2C)n(C)c1=O`, for which the Potency entry is “inactive”. Take `CC(C)(CO)[C@@H](O)C(=O)NCCC(=O)O`: the “activation” value is -0.0883% (inactive). As for `NC(=O)CCCCC(N)=O`, the “activation” value was -0.101% (inactive). On the same count and under the same terms, in the case of `CCOC(/C=C(\C)CCC=C(C)C)OCC` it was 0.967% (inactive). Consider `CCCSc1ccc2nc(NC(=O)OC)[nH]c2c1`, for which the Potency entry was “inactive”. Consider `CC1CNCC(C)O1` (stereo not given), for which the “activation” value was -2.24% (inactive). The same measure, in the same setting: in the case of `CC(=O)O[C@H](CC(=O)[O-])C[N+](C)(C)C` it was -0.842% (inactive); in that of `CCCCCCCCCCCCI`, -0.0918% (inactive).

Consider `CCCCC(CC)COC(=O)c1ccc(O)cc1` (stereo not given), for which the Potency entry is “inactive”. On to `NC(=O)Nc1ccccc1`, for which the “activation” value was 0.2% (inactive). Same read-out and setting: next, `CCCCCCCCSCC`: -2.96% (inactive); `O=C1C(c2[nH]c3ccc(S(=O)(=O)O)cc3c2O)=Nc2ccc(S(=O)(=O)O)cc21`: 2.55% (inactive). Still for that read-out and setting: in the case of `Nc1ncnc2c1ncn2Cc1c(F)cccc1Cl` it was -5.2% [at 30.3 µM] (inactive). On the same count and under the same terms, next, `CCC(C)(C)C`: 2.76% (inactive); `CCC(C)(C)CC`: -0.698% (inactive); `CCCCCc1cccc(=O)o1`: 0.503% (inactive). In the case of `CC(C#N)(CCC(=O)O)N=NC(C)(C#N)CCC(=O)O` (stereo not given), the “activation” value was -0.0491% (inactive). With `CCCCCCCC(=O)OCCCCCC`, the “activation” value is -3.61% (inactive).

Regarding `CC(=O)N(c1onc(C)c1C)S(=O)(=O)c1ccc(N)cc1`, the “activation” value was -1.35% [at 30.3 µM] (inactive). `NCCC(O)(P(=O)(O)O)P(=O)(O)O`: the “activation” value is -0.629% [at 30.3 µM] (inactive). Consider `CC(=O)O[C@H]1C[C@@H]2CC[C@@]1(C)C2(C)C`, for which the “activation” value is 0.157% (inactive). Regarding `CN(C)c1ccc(/C=C/c2ccc([N+](=O)[O-])cc2)cc1`, the activation is -4.52% [at 5.99 µM] (inactive). For `C[Si](C)O[Si](C)C`, the “activation” value is 1.57% (inactive). For `NCCN1CCNC1=O`, the “activation” value is 0.378% (inactive). For the compound `CCc1cccc(CC)c1NC(=O)C(=O)O`, the “activation” value is -1.67% (inactive).
